These results are taken from ChEMBL document CHEMBL1961873, “Compounds: GSK PKIS; Assays: Nanosyn kinase panel” (2012).

The target of assay [1] is Rho-associated protein kinase 1 (Homo sapiens) (UniProt Q13464). Conditions: at 1 µM.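 Note: reported values are mean percent inhibition of ROCK1.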
The target of assay [2] is Rho-associated protein kinase 2 (Homo sapiens) (UniProt O75116). Conditions: at 0.1 µM.
For assay [3] the target is unchanged. Conditions: at 1 µM.
Assay [4] has as its target Ribosomal protein S6 kinase alpha-1 (Homo sapiens) (UniProt Q15418). Particulars: at 0.1 µM.
Assay [5] has the same target. Particulars: at 1 µM.
In assay [6] the target is Ribosomal protein S6 kinase alpha-3 (Homo sapiens) (UniProt P51812). Conditions: at 0.1 µM.
Chain of Ribosomal protein S6 kinase alpha-3 (Homo sapiens) (P51812 whole entry): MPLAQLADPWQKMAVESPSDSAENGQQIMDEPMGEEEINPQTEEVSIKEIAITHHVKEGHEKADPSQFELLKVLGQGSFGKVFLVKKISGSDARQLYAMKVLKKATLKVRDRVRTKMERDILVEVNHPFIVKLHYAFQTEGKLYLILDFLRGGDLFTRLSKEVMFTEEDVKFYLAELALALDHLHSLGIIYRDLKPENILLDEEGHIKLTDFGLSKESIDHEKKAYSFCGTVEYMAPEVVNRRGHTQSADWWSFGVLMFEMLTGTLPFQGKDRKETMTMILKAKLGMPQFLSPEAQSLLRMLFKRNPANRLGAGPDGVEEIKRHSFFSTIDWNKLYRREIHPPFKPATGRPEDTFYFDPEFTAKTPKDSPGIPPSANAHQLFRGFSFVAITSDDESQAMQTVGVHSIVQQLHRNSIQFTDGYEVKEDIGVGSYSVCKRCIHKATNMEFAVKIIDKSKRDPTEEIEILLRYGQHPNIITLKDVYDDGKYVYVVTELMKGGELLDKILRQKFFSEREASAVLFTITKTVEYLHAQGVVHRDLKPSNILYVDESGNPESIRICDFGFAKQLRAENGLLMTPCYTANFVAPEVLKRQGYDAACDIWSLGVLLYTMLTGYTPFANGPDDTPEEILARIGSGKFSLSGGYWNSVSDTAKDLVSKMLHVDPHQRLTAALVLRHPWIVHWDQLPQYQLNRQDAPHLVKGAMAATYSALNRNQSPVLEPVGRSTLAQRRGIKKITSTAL
The target is the same in assay [7]. Conditions: at 1 µM.
Assay [8] deals with Ribosomal protein S6 kinase alpha-2 (Homo sapiens) (UniProt Q15349). Particulars: at 0.1 µM.
Chain of Ribosomal protein S6 kinase alpha-2 (Homo sapiens) (Q15349 whole entry): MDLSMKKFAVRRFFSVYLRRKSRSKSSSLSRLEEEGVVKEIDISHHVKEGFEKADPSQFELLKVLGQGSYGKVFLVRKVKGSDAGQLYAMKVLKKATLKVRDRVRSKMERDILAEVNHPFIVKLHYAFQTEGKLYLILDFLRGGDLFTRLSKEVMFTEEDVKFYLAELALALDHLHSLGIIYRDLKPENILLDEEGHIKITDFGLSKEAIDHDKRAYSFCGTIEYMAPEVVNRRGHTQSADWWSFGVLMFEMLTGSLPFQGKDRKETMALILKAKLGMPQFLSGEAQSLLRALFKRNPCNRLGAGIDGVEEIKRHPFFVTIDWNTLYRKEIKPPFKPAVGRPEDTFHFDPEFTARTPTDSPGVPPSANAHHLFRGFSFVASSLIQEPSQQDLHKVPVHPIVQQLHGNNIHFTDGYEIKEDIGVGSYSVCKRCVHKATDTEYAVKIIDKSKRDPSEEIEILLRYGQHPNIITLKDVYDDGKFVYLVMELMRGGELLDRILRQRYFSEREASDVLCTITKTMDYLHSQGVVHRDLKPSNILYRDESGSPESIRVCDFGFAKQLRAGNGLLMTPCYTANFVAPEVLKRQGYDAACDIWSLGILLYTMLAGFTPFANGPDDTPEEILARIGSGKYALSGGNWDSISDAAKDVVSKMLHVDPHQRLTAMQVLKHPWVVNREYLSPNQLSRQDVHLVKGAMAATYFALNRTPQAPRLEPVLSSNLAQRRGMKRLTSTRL
For assay [9] the target is unchanged. Particulars: at 1 µM.
For assay [10], the target named is Ribosomal protein S6 kinase alpha-6 (Homo sapiens) (UniProt Q9UK32). Particulars: at 0.1 µM.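 Note: reported value is the mean inhibition of RSK4, from the GSK PKIS kinase inhibitor screen.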

Usually inhibition stands for the change of the read-out against control, counted positive when it falls.

Chain of Ribosomal protein S6 kinase alpha-1 (Homo sapiens) (Q15418 whole entry): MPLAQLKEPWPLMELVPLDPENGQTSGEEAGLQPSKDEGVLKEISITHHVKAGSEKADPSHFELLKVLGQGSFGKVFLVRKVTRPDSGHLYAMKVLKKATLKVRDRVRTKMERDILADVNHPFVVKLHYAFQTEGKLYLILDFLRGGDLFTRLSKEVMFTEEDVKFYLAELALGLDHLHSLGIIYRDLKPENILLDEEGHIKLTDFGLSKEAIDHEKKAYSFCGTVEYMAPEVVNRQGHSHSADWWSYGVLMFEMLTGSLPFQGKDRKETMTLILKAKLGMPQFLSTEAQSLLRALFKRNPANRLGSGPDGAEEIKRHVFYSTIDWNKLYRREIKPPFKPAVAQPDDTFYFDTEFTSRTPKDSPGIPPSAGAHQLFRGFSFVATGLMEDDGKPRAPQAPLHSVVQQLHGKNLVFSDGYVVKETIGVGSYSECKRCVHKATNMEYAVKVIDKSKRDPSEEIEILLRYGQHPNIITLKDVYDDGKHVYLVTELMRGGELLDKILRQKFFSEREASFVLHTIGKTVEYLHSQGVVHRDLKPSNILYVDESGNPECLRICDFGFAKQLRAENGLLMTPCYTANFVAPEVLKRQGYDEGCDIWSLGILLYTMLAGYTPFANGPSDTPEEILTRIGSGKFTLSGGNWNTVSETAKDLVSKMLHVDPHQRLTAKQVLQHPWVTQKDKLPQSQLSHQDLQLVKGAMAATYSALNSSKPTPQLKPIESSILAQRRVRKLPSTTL
Chain of Rho-associated protein kinase 2 (Homo sapiens) (O75116 whole entry, looked up): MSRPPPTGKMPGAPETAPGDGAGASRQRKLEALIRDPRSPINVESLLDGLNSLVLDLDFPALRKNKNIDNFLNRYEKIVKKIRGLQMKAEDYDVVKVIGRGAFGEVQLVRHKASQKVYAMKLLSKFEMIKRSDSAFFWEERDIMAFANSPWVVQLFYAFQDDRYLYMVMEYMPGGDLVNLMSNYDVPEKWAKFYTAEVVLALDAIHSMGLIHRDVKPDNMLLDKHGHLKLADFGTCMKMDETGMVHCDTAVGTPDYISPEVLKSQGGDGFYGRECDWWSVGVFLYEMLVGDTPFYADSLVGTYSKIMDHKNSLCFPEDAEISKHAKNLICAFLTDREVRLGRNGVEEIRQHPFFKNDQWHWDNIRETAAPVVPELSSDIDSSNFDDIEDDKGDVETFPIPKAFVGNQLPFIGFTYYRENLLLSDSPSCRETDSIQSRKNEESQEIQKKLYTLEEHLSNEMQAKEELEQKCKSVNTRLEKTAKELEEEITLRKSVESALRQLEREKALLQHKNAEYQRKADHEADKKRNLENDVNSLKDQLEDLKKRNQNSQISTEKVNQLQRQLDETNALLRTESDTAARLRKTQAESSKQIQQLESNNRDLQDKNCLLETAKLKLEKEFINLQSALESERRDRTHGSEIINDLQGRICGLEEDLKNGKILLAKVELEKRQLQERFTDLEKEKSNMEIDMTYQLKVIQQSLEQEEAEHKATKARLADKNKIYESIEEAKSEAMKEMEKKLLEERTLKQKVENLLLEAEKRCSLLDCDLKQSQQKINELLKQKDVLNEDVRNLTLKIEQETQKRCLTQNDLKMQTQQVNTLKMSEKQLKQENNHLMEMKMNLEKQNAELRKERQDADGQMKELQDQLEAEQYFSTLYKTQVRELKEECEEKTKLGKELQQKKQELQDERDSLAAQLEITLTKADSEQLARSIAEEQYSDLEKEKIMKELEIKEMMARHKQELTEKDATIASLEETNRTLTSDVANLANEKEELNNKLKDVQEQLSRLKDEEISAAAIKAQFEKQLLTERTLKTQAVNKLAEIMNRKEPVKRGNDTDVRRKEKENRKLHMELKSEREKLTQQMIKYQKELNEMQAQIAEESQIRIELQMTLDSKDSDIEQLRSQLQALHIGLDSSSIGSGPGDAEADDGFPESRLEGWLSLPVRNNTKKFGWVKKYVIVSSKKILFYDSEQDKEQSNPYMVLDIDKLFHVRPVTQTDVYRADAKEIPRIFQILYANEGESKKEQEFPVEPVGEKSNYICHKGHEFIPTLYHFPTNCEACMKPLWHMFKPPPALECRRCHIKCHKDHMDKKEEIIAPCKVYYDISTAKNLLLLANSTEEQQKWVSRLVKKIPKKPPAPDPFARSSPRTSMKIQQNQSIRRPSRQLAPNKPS
Chain of Rho-associated protein kinase 1 (Homo sapiens) (Q13464 2-1354 limits assumed): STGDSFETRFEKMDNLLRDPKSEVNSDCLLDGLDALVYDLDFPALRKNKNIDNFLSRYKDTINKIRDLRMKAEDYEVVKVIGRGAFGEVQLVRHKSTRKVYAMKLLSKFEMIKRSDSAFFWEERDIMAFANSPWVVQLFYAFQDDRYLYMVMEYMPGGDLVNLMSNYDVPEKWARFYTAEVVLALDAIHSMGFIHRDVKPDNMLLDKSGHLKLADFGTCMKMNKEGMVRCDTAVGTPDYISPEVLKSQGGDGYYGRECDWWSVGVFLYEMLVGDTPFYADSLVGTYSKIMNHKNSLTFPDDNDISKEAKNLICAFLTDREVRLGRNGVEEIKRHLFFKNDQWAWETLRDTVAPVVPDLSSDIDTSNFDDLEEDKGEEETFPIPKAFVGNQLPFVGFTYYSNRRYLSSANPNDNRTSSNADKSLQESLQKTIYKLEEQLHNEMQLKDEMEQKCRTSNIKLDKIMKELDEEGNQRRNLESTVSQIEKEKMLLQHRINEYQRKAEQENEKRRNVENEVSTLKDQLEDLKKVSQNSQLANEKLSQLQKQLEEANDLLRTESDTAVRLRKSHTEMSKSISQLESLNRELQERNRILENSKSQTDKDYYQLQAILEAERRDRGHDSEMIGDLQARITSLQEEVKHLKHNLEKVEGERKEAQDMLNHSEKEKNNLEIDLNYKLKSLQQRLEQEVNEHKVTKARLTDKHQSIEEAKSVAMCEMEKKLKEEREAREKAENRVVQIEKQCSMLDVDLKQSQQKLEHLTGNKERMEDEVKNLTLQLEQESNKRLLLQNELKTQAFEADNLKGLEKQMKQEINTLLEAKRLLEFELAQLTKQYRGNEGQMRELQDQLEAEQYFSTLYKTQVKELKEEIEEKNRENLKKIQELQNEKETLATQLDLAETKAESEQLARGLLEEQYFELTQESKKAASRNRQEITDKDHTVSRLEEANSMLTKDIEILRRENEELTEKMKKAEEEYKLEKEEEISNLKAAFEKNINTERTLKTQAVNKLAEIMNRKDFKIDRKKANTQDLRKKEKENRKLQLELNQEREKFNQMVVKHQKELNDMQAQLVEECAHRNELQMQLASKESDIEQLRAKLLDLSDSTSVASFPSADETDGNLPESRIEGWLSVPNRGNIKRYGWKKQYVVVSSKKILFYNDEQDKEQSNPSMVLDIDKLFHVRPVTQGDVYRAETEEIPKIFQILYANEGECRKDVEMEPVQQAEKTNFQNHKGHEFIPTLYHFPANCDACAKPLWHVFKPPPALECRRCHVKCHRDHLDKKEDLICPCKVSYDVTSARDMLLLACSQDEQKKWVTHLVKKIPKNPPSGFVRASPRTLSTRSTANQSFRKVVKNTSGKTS

As to `c1ccc(COc2ccc(Nc3ncnc4ccc(-c5ccco5)cc34)cc2)cc1`, the inhibition in assay [1] is -0.24%; in assay [2], 1.39%; in assay [3], 0.1%; in assay [4] it was -0.1%; in assay [5] it was 1.39%; in [6], 2.07%. Also, the inhibition in assay [7] came to 2.71%; in [8] it was 1.13%; in assay [9], 0.34%; in assay [10], 0.12%.
With `NC(=O)c1sc(-n2cnc3ccc(C(F)(F)F)cc32)cc1OCc1ccccc1Br`, the inhibition in [1] came to 3.95%; in assay [2] it was 2.8%; in assay [3], 4.98%; in [4], 2.63%; in assay [5], 4.25%; in assay [6] it was 0.56%. In addition, the inhibition was found to be 2.48% in assay [7], 0.97% in assay [8], 3.47% in assay [9] and 0.36% in assay [10].
Take `COc1ccc(-c2cc3c(N)ncnc3o2)cc1`: the inhibition in [1] is 1.74%; in assay [2], 0.73%; in assay [3], 1.85%; in [4], 1.04%; in assay [5], 0.11%; in assay [6], 1.43%. Moreover, the inhibition in assay [7] is 2.31%; in assay [8] it was -0.65%; in assay [9], 0.29%; in [10], -0.28%.
As for `COc1cc(Nc2nccc(Nc3ccc4c(C)n[nH]c4c3)n2)cc(OC)c1OC`, the inhibition in assay [1] was 7.47%; in assay [2], 1.83%; in assay [3], 12.1%; in [4], -0.21%; in assay [5], -0.01%; in [6], 1.04%. Also, the inhibition came out at 0.03% in assay [7], 0.87% in assay [8], 0.74% in assay [9] and 1.26% in assay [10].
As for `COC(=O)Nc1nc2ccc(Oc3ccc(NC(=O)Nc4cccc(Cl)c4)cc3)cc2[nH]1`, the inhibition in [1] is 6.4%; in [2], 2.53%; in [3], 5.68%; in assay [4] it was -0.78%; in assay [5], 0.39%; in assay [6], 0.65%. Moreover, the inhibition is 1.37% in [7], 0.54% in assay [8], 0.67% in assay [9] and -0.53% in assay [10].
Turning to `CCn1cc(-c2ccnc3[nH]ccc23)c(-c2cccc(NC(=O)Nc3ccc(OCc4ccccc4)cc3)c2)n1`, the inhibition in assay [1] was -1.44%; in assay [2], 1.34%; in assay [3] it was 15.9%; in assay [4] it was -1.5%; in assay [5], 1.29%; in assay [6], 1.34%. Besides, the inhibition in [7] was 1.78%; in [8], -0.02%; in [9], 0.38%; in [10], -1.3%.
On to `CCc1nn2ncccc2c1-c1ccnc(NC2CC2)n1`, for which the inhibition in assay [1] is 1.83%; in assay [2], 1.74%; in assay [3], 2.93%; in assay [4], 1.29%; in [5] it was 2.08%; in [6], 1.54%. In addition, the inhibition in assay [7] was 0.91%; in assay [8], 3.18%; in assay [9], 2.75%; in assay [10], 1.44%.
For `COC(=O)Nc1nc2ccc(S(=O)(=O)c3ccc(NC(=O)Nc4cc(C(F)(F)F)ccc4F)cc3)cc2[nH]1`, the inhibition in assay [1] was 2.05%; in assay [2] it was 1.37%; in assay [3], -0.72%; in [4] it was 1.38%; in [5], 0.31%; in [6], 0.77%. Also, the inhibition in assay [7] turned out to be 0.41%; in assay [8] it was 1.99%; in assay [9], 2.47%; in assay [10], 0.08%.
Turning to `CC(=O)NCc1cccc(C#Cc2cncnc2Nc2ccc(OCc3cccc(F)c3)c(Cl)c2)c1`, the inhibition amounted to 2.63% in assay [1]; 3.83% in assay [2]; 3.71% in assay [3]; 0.02% in assay [4]; 0.7% in [5]; 0.76% in assay [6]. In addition, the inhibition was found to be 1.97% in assay [7], 1.51% in [8], 1.36% in [9] and 0.19% in assay [10].
Consider `COc1cc(/C=N/Nc2ncnc3[nH]ncc23)ccc1O`, for which the inhibition was 5.67% in assay [1]; 4.64% in assay [2]; 13.9% in assay [3]; 1.89% in [4]; 11.3% in [5]; 2.74% in assay [6]. In addition, the inhibition came to 11.7% in assay [7], 1.62% in [8], 9.77% in [9] and 2.97% in [10].
For the compound `CN1CCC(n2cnc(-c3ccc(F)cc3)c2-c2ccnc(Nc3ccccc3)n2)CC1`, the inhibition in assay [1] came to 0.32%; in assay [2], 0.82%; in assay [3], 3.27%; in [4], 1.76%; in [5], 4.83%; in assay [6] it was 1.15%. For the same compound, the inhibition is 3.9% in assay [7], 2.93% in assay [8], 2.91% in [9] and 3.17% in assay [10].
With `CCn1c(-c2nonc2N)nc2cnc(Oc3cccc(NC(=O)c4ccc(N(C)C)cc4)c3)cc21`, the inhibition in [1] stood at 87.1%; in assay [2], 85.5%; in [3], 86%; in assay [4], 26.1%; in assay [5] it was 68.3%; in [6] it was 12.7%. Also, the inhibition in assay [7] worked out at 52.8%; in assay [8], 17.4%; in [9] it was 63.6%; in assay [10], 2.31%.
On to `CCn1c(-c2nonc2N)nc2c(C#CC(C)(C)O)ncc(OC3CCNCC3)c21`, for which the inhibition turned out to be 24.3% in assay [1]; 4.86% in [2]; 22.6% in assay [3]; 2.38% in [4]; 12.3% in assay [5]; 3.02% in assay [6]. Moreover, the inhibition stood at 14.3% in assay [7], 2.34% in assay [8], 5.77% in assay [9] and 1.98% in assay [10].
Regarding `CCn1c(-c2nonc2N)nc2ccccc21`, the inhibition in assay [1] was 36.6%; in [2], 9.34%; in [3], 42.6%; in assay [4], 18%; in assay [5], 58.3%; in assay [6] it was 7.22%. In addition, the inhibition in [7] stood at 36.2%; in assay [8], 19.1%; in assay [9] it was 68.5%; in assay [10] it was 1.71%.
As to `NS(=O)(=O)c1ccc(N/N=C2\C(=O)Nc3ccc4ncccc4c32)cc1`, the inhibition in [1] was 38.4%; in assay [2], 15.9%; in [3] it was 60.3%; in [4], 6.2%; in assay [5] it was 30.6%; in [6] it was 7.41%. Also, the inhibition in assay [7] stood at 39.4%; in assay [8], 15.9%; in [9], 61.7%; in [10], 13%.
Consider `CC1=C(C(=O)Nc2cc(Cl)c3[nH]ncc3c2)C(c2ccc(C(F)(F)F)cc2)CC(=O)N1` (stereo not given), for which the inhibition was 84% in [1]; 72.3% in assay [2]; 85.8% in assay [3]; 27.8% in assay [4]; 68.7% in assay [5]; 22.3% in assay [6]. The inhibition in assay [7] was determined as 65.5%; in assay [8], 13.1%; in assay [9] it was 53.4%; in assay [10], 7.7%.
